Results on 61 compounds are retold here after PubChem BioAssay AID1347072 (National Center for Advancing Translational Sciences (NCATS), 2019).

The campaign covered roughly 44,000 compounds. Fewer than 10 were called active. Roughly 2% stayed inconclusive and do not appear here. Calls follow the shape of the dose curve; as a rule, active = well fitted curve in the direction sought with a large enough effect; inconclusive = small, poorly fitted or top-dose-only effect, or another doubt; inactive = no such curve, though single readings can be large or run the other way. Not all results are given here.

Galactokinase (Homo sapiens), sequence (P51570 whole entry, looked up): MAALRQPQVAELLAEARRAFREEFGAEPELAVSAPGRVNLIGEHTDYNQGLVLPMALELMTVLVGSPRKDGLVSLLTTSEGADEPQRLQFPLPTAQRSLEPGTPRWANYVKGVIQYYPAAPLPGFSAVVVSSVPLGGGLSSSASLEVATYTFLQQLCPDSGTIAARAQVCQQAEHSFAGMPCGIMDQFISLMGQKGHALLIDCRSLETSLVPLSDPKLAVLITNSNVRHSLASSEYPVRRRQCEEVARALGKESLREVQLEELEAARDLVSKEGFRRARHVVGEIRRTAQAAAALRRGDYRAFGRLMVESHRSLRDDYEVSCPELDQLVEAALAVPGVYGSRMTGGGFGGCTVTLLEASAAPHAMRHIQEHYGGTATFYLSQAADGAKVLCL

This test addresses Galactokinase (Homo sapiens) (UniProt P51570). The test is described as follows: qHTS Assay for Inhibitors of Human Galactokinase (GALK): NCGC Sytravon Library Screen. The settings on record: recombinant GALK, Kinase-Glo ATP luminescence, 1 h; series mostly up to 57.5 µM. From the text:
Inherited deficiency of galactose-1-phosphate uridyltransferase (GALT) can result in a potentially lethal disorder called Classic Galactosemia (OMIM 230400). Several lines of evidence indicate that an elevated level of galactose-1-phosphate (gal-1-p), the product of galactokinase (GALK), is a major, if not sole, pathogenic mechanism in patients with classic galactosemia. Therefore, finding inhibitors of GALK is a potential novel therapy for this inherent metabolic disease and is the long term goal of this project. This screen is run against the NCGC Sytravon compound library collection. GALK (provided by Kent Lai) was assayed using ATP and D-(+)-Galactose (Sigma-Aldrich cat# G0750) as substrates. Promega Kinase-Glo Plus technology was used to detect kinase activity. Reactions with and without GALK were used as negative and positive controls together with Protein Tyrosine Phosphatase CD45 inhibitor (EMD Bioscience cat# 540215) which is shown to inhibit GALK activity. Decrease in activity corresponds to inhibition of the enzyme is the desired outcome for this assay. NIH Molecular Libraries Probe Production Network [MLPCN] NIH Chemical Genomics Center [NCGC] Grant: R03 MH085689-01 PI Name: Kent Lai Ph.D., University of Utah
NCGC Assay Protocol Summary: Three uL/well of ATP-buffer solution (35 uM ATP, 20mM HEPES pH8.0, 5 mM MgCl2, 60 mM NaCl, 1 mM DTT, 0.01% BSA final concentration) was dispensed into 1536-well, assay plates (Greiner, solid white medium-binding plates) with Aurora Discovery BioRAPTR Flying Reagent Dispenser (FRD; Beckton-Dickenson). Compound solution (23 nL) was transferred to the assay plate using the Kalypsys 1536-pin tool. One uL/well GALK-galactose solution (5 nM GALK, 100 uM galactose, 20 mM HEPES pH8.0, 5 mM MgCl2, 60 mM NaCl, 1 mM DTT, 0.01% BSA final concentration) was then added using the FRD yielding a total kinase reaction volume of 4 uL/ well. After 1 hour of room temperature incubation, 4 uL Kinase-Glo Plus reagent was added for a final assay volume of 8 uL/ well. Luminescence was detected with the ViewLux plate reader (Perkin Elmer, Waltham, MA) after 10 min incubation using a 1 sec exposure time and 2x binning.
In the case of `CCOc1ccc(CNC(=O)C2CCN(c3nnc(-n4cccc4CNc4ccc(C)cc4)s3)CC2)cc1OC`, the result was inactive.

Take `CCN1C(=O)c2ccccc2Sc2ccc(NC(=O)Cc3ccc(OC)cc3)cc21`: the result was inactive.

`Cc1ccc(C)c(S(=O)(=O)c2nnn3c2nc(N2CCOCC2)c2sccc23)c1`: the result was inactive.

For the compound `Cc1ccc(NC(=O)C2CCN(S(=O)(=O)c3cc(-c4noc(C)n4)ccc3C)CC2)c(C)c1`, the result was inactive.

For `CCCC(=O)Nc1ccc2oc(-c3ccc(O)c(Br)c3)nc2c1`, the result was inactive.

On to `O=S(=O)(c1ccc(C2CCCCC2)cc1)N1CCN(c2ccc(Cl)c(Cl)c2)CC1`, for which the result was inactive.

Take `COc1ccc(-c2nn(CC(=O)NC3CCCC3)c3c2cnc2ccc(F)cc23)cc1`: the result was inactive.

For `Cc1ccc2oc(=O)c3cnn(CC(=O)NCc4ccccc4Cl)c3c2c1`, the outcome was inactive.

Consider `Cc1ccc(CN(C(=O)COc2ccc(Cl)cc2C)C2CCS(=O)(=O)C2)o1` (stereo unspecified), for which the outcome was inactive.

For the compound `CCN(CCCNC(=O)c1cc(Nc2ccc(OC)cc2)nc2ccccc12)c1cccc(C)c1`, the result was inactive.

Turning to `Cc1c(C)n(Cc2ccc(Cl)cc2)c2ccc(C(=O)N3CCN(c4ccccc4F)CC3)cc12`, the outcome was inactive.

Regarding `Cc1ccc(OCCSc2nc3ccc(NC(=O)COc4ccc(C)cc4)cc3s2)cc1`, the result was inactive.

Take `CCSc1nnc(NC(=O)c2cc(=O)c3cc(C)c(C)cc3o2)s1`: the result was inactive.

For `O=C(CS(=O)(=O)c1cccc2nsnc12)N1CCN(c2cccc(Cl)c2)CC1`, the result was inactive.

As to `Cc1nc2ccn(Cc3cccnc3)c(=O)c2cc1C(=O)N1CCN(c2ccccc2F)CC1`, the outcome was inactive.

Take `O=C(CSc1nc2nccnc2c(=O)n1CCc1c[nH]c2ccccc12)Nc1ccccc1F`: the result was inactive.

As for `CCn1cc(C(=O)OCC(=O)Nc2cc(C)cc(C)c2)c(=O)c2ccc(C)nc21`, the outcome was inactive.

As for `CCN1CCN(Cc2c(O)ccc3oc(C)c(C(=O)Nc4ccc(C)cc4C)c23)CC1`, the result was inactive.

With `CC1CCCN(c2csc3ccc(F)cc3c2=O)C1` (stereo unspecified), the outcome was inactive.

Regarding `Cc1ccccc1CNC(=O)c1cccc(NC(=O)c2nsc3ccccc23)c1`, the result was inactive.

As for `CN(Cc1ccco1)S(=O)(=O)c1nnc(NC(=O)c2ccccc2)s1`, the result was inactive.

As for `Cc1ccc(F)cc1S(=O)(=O)N1CCC(c2nc3ccccc3s2)CC1`, the outcome was inactive.

As for `CCn1c2ccccc2c2cc(CN3CCN(Cc4cccc(Cl)c4)CC3)ccc21`, the outcome was inactive.

`CN(Cc1ccccc1)S(=O)(=O)c1ccc(F)c(C(=O)Nc2cccc(Cl)c2Cl)c1`: the result was inactive.

In the case of `O=C(Nc1cccc2cccnc12)c1cccc2c(Br)cccc12`, the result was inactive.

On to `CCOc1ccc(NC(=O)c2cc3c(=O)n(Cc4cccs4)ccc3nc2C)cc1`, for which the result was inactive.

`CCOc1ccccc1NC(=O)CN1CCCN(Cc2cccc(Cl)c2)S1(=O)=O`: the result was inactive.

`CCOCCCNC(=O)c1c(NC(=O)Cc2coc3ccc(C)cc23)sc2c1CCC2`: the outcome was inactive.

In the case of `CCc1nn(CCCC(=O)NCc2ccc(C)cc2)c(=O)c2cc3occc3n12`, the result was inactive.

In the case of `CCOc1ccc(N(Cc2ccccc2)C(=O)c2nc(S(C)(=O)=O)ncc2Cl)cc1`, the outcome was inactive.

On to `CCCN(CCC)C(=O)Cn1c(=O)n(-c2ccc(Cl)cc2)c(=O)c2c3c(sc21)CCCCC3`, for which the result was inactive.

As to `Cc1ccc(Cl)cc1NC(=O)CSc1nccn1C`, the result was inactive.

As for `CCN(CC)S(=O)(=O)c1ccc2c(c1)c(=O)c(C(=O)N1CCN(c3cccc(Cl)c3)CC1)cn2C`, the outcome was inactive.

On to `COc1ccc(CCNC(=O)CCCCn2c(=O)c3ccccc3n(Cc3ccccc3)c2=O)cc1OC`, for which the result was inactive.

`O=C(NCCc1ccc(Cl)cc1)c1ccc2nc(CCc3ccccc3)oc2c1`: the result was inactive.

As for `Cc1oc2ncn(CC(C)C)c(=O)c2c1C(=O)N1CCN(c2ccccc2F)CC1`, the result was inactive.

For `CCCNC(=O)c1ccc(Cn2c(SCC(N)=O)nc3ccccc3c2=O)cc1`, the result was inactive.

In the case of `CCOC(=O)c1cc(NC(=O)c2ccc(F)cc2)c(=O)n2c1oc1ccccc12`, the result was inactive.

`COc1ccc(-n2c(=O)c3c(c4cc(OC)ccc4n3C)n(Cc3cccc(C)c3)c2=O)cc1`: the outcome was inactive.

`Cc1cccc(N2CCN(c3c(CN4CCCC4)c(=O)oc4ccccc34)CC2)c1C`: the result was inactive.

Consider `O=C(Nc1nnc(S(=O)(=O)N2CCCc3ccccc32)s1)c1cccc(F)c1`, for which the outcome was inactive.

Take `CC(C)c1ccc(NC(=O)CN(C)S(=O)(=O)c2ccc3c(c2)c(=O)n(C)c(=O)n3C)cc1`: the result was inactive.

Turning to `Cc1ccccc1CN1CCC(CNC(=O)c2c(C)oc3ncnc(N4CCCCC4)c23)CC1`, the result was inactive.

Regarding `CCOc1ccc(CNC(=O)C2CCCN(S(=O)(=O)N(CC)c3ccc(OCC)cc3)C2)cc1` (stereo unspecified), the result was inactive.

For `COC(=O)c1ccccc1NC(=O)C(Cc1ccccc1)N1Cc2ccccc2C1=O` (stereo unspecified), the result was inactive.

`O=C(NCCc1csc(-c2ccc(C(F)(F)F)cc2)n1)C(=O)Nc1ccc(F)c(Cl)c1`: the result was inactive.

`Cc1oc2ccc(O)c(CN3CCC(C)CC3)c2c1C(=O)Nc1ccccc1`: the result was inactive.

Consider `O=C(CC(c1cccs1)N1Cc2ccccc2C1=O)Nc1ccc(F)c(F)c1` (stereo unspecified), for which the outcome was inactive.

With `COc1ccccc1NC(=O)Cn1cnc2ccc(S(=O)(=O)N3CCC(C)CC3)cc2c1=O`, the outcome was inactive.

As for `CCc1cccc(-n2nnc(-c3nsc(NC(=O)c4ccc(C)cc4)n3)c2C)c1`, the outcome was inactive.

With `Cc1cccc(-n2ccnc2SCC(=O)Nc2cc(C(F)(F)F)ccc2Cl)c1`, the result was inactive.

Consider `COc1ccc(-c2nc3scc(CCNS(=O)(=O)c4cc(F)ccc4OC)n3n2)cc1OC`, for which the result was inactive.

Turning to `C=Cc1ccc(Cn2c(C(=O)O)c(CNC3CCCC3)c3ccc(C)cc32)cc1`, the outcome was inactive.

Consider `CCS(=O)(=O)N1CCC(n2c(C)nc3cccnc32)CC1`, for which the outcome was inactive.

Consider `Cc1ccc(C(=O)CSc2nc(-c3ccccc3)nc3c2CCCC3)c(C)c1`, for which the outcome was inactive.

For the compound `Cc1ccc(C(=O)NCCSc2c(C)[nH]c3ccccc23)cc1C`, the result was inactive.

As to `COc1ccc(CCNC(=O)c2c3c(nc4ccccc24)C(=O)N(C2CCCCC2)C3)cc1OC`, the result was inactive.

Regarding `Cc1ccc(CNC(=O)c2ccc(CS(=O)Cc3cccc(Cl)c3)o2)cc1` (stereo unspecified), the result was inactive.

In the case of `CC1Cc2cc(S(=O)(=O)CCC(=O)Nc3ccc(F)c(Cl)c3)ccc2N1C(=O)C1CC1` (stereo unspecified), the outcome was inactive.

Regarding `CCCN1CCN(CCCNC(=O)c2cnn(-c3ccc(C)cc3)c2-n2cccc2)CC1`, the outcome was inactive.

For `Cn1c(=O)c2c(SCC(=O)NCC3CCCO3)nc(-c3ccccc3F)nc2n(C)c1=O` (stereo unspecified), the outcome was inactive.
